GRIN3A LBD mod = binders of NR3A ligand-binding domain, primary screen, biophysical, differential scanning fluorimetry, uHTS; Glutamate receptor ionotropic, NMDA 3A (GRIN3A) ligand-binding domain; Tm shift relative to glycine control, % at 25 µM; actives 2.5% (n = 340,000); NR3A LBD differential scanning fluorimetry, Tm shift; 0% = protein alone, 100% = glycine-bound protein;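 active means melting temperature shift of at least 10% of the positive control shift, at one fixed dose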
ADAM10 inh = human ADAM10 inhibitors, primary screen, biochemical, QFRET, HTS | Disintegrin and metalloproteinase domain-containing protein 10 (Homo sapiens), O14672 | recombinant ADAM10, EDANS/DABCYL FRET peptide cleavage, 3 h | inhibition, % at 7 µM | actives 0.62% (n = 370,000) | AID 720582, 2013;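 active means inhibition above a per-campaign cutoff equal to the mean of compounds falling between control-based bounds plus 3 SD, cut at about 20% in these data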;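 further: 0% = DMSO wells while the 100% control is not disclosed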
HGIII-sPLA2 inh = human group III sPLA2 inhibitors, primary screen, biochemical, QFRET, BODIPY PC-A2 liposome substrate; Group 3 secretory phospholipase A2 (Homo sapiens), Q9NZ20; AID 743126, 2013; inhibition, % at 12.2 µM; actives 0.56% (n = 370,000); QFRET BODIPY PC-A2 liposome hydrolysis, fluorescence;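 active means inhibition above mean plus 3 SD of compounds lying within the high and low control bounds, cut at about 19% in these data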;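 further: 0% = median of test compound wells and 100% = no enzyme DMSO wells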
FAS-TE inh = FAS thioesterase domain inhibitors, primary screen, biochemical, fluorescence intensity, uHTS | recombinant FAS-TE, OMFH fluorogenic substrate, fluorescence endpoint | inhibition, % at 15 µM | actives 0.67% (n = 360,000) | AID 602261, 2012;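 active means compounds whose normalised, plate-corrected inhibition of enzyme fluorescence in the single-dose primary screen is 50% or more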;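 further: 0% = DMSO with enzyme and 100% = substrate without enzyme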
ADAM17 inh = ADAM17 inhibitors, primary screen, biochemical, QFRET. AID 720648, 2013. Disintegrin and metalloproteinase domain-containing protein 17 (Homo sapiens), P78536. recombinant ADAM17, EDANS/DABCYL FRET peptide cleavage. actives 0.83% (n = 370,000). inhibition, % at 6.95 µM;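 active means inhibition above the mean of compounds lying between control limits plus 3 SD, set per campaign, cut at about 8.5% in these data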;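 further: 0% = DMSO-only wells as the low control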
Target sequence (P78536 215-824 limits assumed): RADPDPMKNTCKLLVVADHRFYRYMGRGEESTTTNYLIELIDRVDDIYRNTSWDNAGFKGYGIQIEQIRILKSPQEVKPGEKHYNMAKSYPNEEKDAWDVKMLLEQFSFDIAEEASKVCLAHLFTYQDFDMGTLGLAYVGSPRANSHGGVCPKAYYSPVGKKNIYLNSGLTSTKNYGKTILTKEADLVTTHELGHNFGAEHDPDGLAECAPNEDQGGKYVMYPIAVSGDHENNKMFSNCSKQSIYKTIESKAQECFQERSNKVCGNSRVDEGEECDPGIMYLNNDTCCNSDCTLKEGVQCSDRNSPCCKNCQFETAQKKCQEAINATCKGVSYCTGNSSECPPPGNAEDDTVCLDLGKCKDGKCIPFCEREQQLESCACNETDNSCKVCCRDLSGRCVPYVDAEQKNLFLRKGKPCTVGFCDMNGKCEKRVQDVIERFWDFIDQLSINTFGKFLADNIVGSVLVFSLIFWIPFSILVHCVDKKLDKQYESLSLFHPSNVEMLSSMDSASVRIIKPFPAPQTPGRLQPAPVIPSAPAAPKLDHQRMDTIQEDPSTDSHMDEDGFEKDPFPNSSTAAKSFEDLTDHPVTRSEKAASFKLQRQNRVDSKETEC
Active calls of the source: *; i = inactive; · = no result shown. Rows were chosen to be rich in hits. Some 4.3% of all compounds tested hit in one or more screens of this group.

SMILES | GRIN3A LBD mod | ADAM10 inh | HGIII-sPLA2 inh | FAS-TE inh | ADAM17 inh
CCN1C(=O)[C@H]2[C@@H](c3ccc(C)cc3)N3C(=O)N(c4cccc(F)c4)C(=O)[C@@]3(C)[C@H]2C1=O | 1.8 | 4.3 | 8.8 | -3.9 | -3.8
Cc1cccc(-c2cccc3c4c([nH]c23)[C@@H]2C[C@H](N(C)C(=O)c3ccccc3C)[C@H]([C@H](C)O)C(=O)N2CC4)c1 | · | 3.0 | 0.8 | · | 2.1
COC(=O)C[C@@H]1CC[C@H]2[C@@H](COc3ccc(NC(=O)Nc4ccccc4Cl)cc3C(=O)N2C)O1 | · | -2.6 | 0.1 | · | -3.3
COC(=O)c1ccc(NC(=O)Nc2cccc(F)c2)cc1 | 29.8* | 9.1 | -15.8 | 7.0 | 2.5
CCn1cc(C2Nc3ccccc3C(=O)N2O)c(C)n1 (configuration not stated) | 1.7 | -24.6 | 5.8 | -5.1 | -3.4
Cc1c(Cl)cccc1NC(=O)COC(=O)CCc1nc2ccccc2n1-c1ccccc1 | 24.7* | 12.5 | -11.2 | 5.7 | 5.3
O=C(NC1=NCCS1)c1sc2cc(Cl)cc(Cl)c2c1Cl | 20.1* | -0.9 | 3.2 | 12.3 | 0.5
Cc1ccc(NC(=S)NC(=O)c2ccc(-c3ccc(Cl)cc3)o2)c(O)c1 | 33.7* | -0.9 | 1.5 | 10.4 | 1.2
CCc1ccc(NC(=O)CSc2nc3[nH]ncc3c(=O)[nH]2)cc1 | -1.0 | -5.1 | 1.3 | -8.9 | -1.0
COc1cc(NC(=O)COC(=O)[C@@H]2CCCN2S(=O)(=O)c2ccc(Cl)cc2)cc(OC)c1OC | 10.8* | 13.8 | -4.8 | 4.7 | 3.1
Cc1ccc(NC(=O)CCS(=O)(=O)c2ccccc2)c(C)c1 | · | -10.0 | 5.6 | · | -3.0
Clc1ccc2c(c1)c1cc(Cl)ccc1n2CN1CCOCC1 | 10.7* | 13.8 | -12.0 | 30.0 | 7.6
Cc1cccc(NC(=O)c2cccc(C(=O)Nc3cccc(C)c3)c2)c1 | -2.6 | -5.8 | -2.6 | -3.3 | -0.8
Cc1ccccc1Nc1nc(-c2ccccc2)c(C(=O)Nc2cccnc2)s1 | -24.1 | -112.9 | -16.8 | 21.9 | -33.3
Nn1c(SCc2ccc([N+](=O)[O-])cc2)nnc1-c1n[nH]c2c1CCC2 | · | -7.1 | 1.5 | · | -1.3
CC(=O)Nc1ccc(NC(=O)c2ccccc2Br)cc1 | · | -7.0 | 14.5 | -12.4 | -6.4
Oc1ccc(Nc2nc3ccccc3nc2Nc2ccc(O)cc2)cc1 | 16.7* | · | · | 11.2 | ·
NC(=O)c1ccccc1NS(=O)(=O)c1cccs1 | 0.8 | 5.5 | -0.8 | -6.3 | -4.3
Cc1cc(F)ccc1C(O)c1ncc(-c2ccccc2)[nH]1 (configuration not stated) | · | -11.2 | 11.2 | -2.2 | 0.8
Cc1ccccc1C(=O)N1CCN(C(=O)C(=O)c2cccc(C(F)(F)F)c2)CC1 | · | -0.3 | -0.6 | · | -1.9
CC(CCC(C)C(C)(C)C)[C@@H]1CC[C@H]2C3C[C@H](OS(O)(=S)=S)[C@H]4C[C@H](OS(O)(=S)=S)[C@@H](OS(O)(=S)=S)C[C@]4(C)[C@H]3CC[C@]12C (some centres not stated) (tested in a mixture with another compound) | -416.2 | · | · | 81.4* | ·
Cc1cc(=O)oc2cc(OCCSCCN3CCCC3)ccc12 | 12.5* | -99.3 | -3.2 | -5.1 | -39.8
CCOC(=O)[C@@]12CCCC3=C1N(CCC3)C(=O)[C@H]2CC(=O)N1CCOCC1 | · | 0.8 | 8.1 | · | -3.5
Cc1ccc(C(=O)O)cc1-c1ccc(C=C2C(=O)c3ccccc3C2=O)o1 | 10.1* | -8.2 | 1.6 | 1.3 | -2.9
COc1ccc2cc(C(=O)Nc3ccc(S(N)(=O)=O)cc3)sc(=O)c2c1OC | 22.5* | -35.8 | -0.7 | -6.8 | -11.0
SMILES | GRIN3A LBD mod | ADAM10 inh | HGIII-sPLA2 inh | FAS-TE inh | ADAM17 inh
Cc1ccc2nc(/C(C#N)=C\c3ccc(Oc4ccc([N+](=O)[O-])cn4)cc3)[nH]c2c1 | 11.7* | -9.6 | -3.0 | -3.3 | -5.5
COc1ccc(CCC(=O)Nc2ccc(S(=O)(=O)N3CCOCC3)cc2)cc1 | 19.6* | 7.0 | 2.7 | 4.4 | -2.2
CCOc1cccc(-c2c(C(=O)N/N=C/c3ccc(Br)cc3)nnn2-c2nonc2N)c1 | 16.9* | -0.3 | -21.1 | 21.0 | -3.3
COc1ccc(C(=O)Nc2ccc(S(=O)(=O)NC(C)(C)C)cc2)cc1[N+](=O)[O-] | 28.2* | 6.6 | -15.4 | 4.8 | 3.3
C[C@@H]1CN([C@H](C)CO)C(=O)c2c(c3ccccc3n2C)-c2ccccc2CO[C@@H]1CN(C)C(=O)CCN(C)C | · | -14.5 | -1.9 | · | 0.7
CCOC(=O)Cn1cc(CN2C(C(=O)OC)CN(CCO)CCS2(=O)=O)nn1 (configuration not stated) | · | 1.3 | 5.1 | · | -3.0
CCSc1nnc(-c2ccc(Cl)cc2Cl)o1 | 15.7* | 1.7 | 7.7 | 7.8 | -1.0
CCOC(=O)c1ccc(NC(=O)CCNS(=O)(=O)c2cc(Br)cnc2N)cc1 | 15.2* | -12.9 | -68.2 | 4.2 | 8.0
S=C(Nc1ccc(OCc2ccccc2)cc1)Nc1cccc(Cl)c1Cl | 11.9* | -0.9 | 10.3 | 20.8 | 1.1
COc1ccc(N2CCN(C(=O)CNC(=O)Cc3ccc(Cl)cc3)CC2)cc1 | 12.6* | -8.1 | 1.3 | -1.5 | -1.1
Cc1cccc(C(=O)Nc2ccc(NC(=O)c3cccc(C)c3)cc2)c1 | · | -10.3 | 1.9 | -9.5 | -8.9
O=C(Nc1nc(-c2cc(Cl)sc2Cl)cs1)c1ccc(Br)s1 | -2.0 | -11.3 | -2.6 | 7.6 | -8.6
O=C1NC(=Nc2ccccc2Cl)S/C1=C\c1cc([N+](=O)[O-])ccc1O | 20.5* | 7.0 | -42.4 | -6.9 | 2.3
O=C(CSc1nnc(-c2cccnc2)n1-c1ccccc1)Nc1cccc2ccccc12 | · | -7.5 | 7.3 | · | 0.8
Nc1nc(-c2ccc3c(c2)CCCC3)c(CC(=O)O)s1 | 35.4* | -3.9 | -0.1 | -5.2 | -3.5
CCSc1cc(N2CCCC2)nc(-c2ccc(C)cc2)n1 | 14.7* | -0.2 | -7.7 | 15.3 | 4.3
Cc1ccc(O)c(NC(=S)NC(=O)Cc2ccc(Cl)cc2)c1 | -6.8 | 9.8 | -3.0 | 0.8 | 1.5
Cc1ccc(N=CC=C2OC(C)(C)C(C)(C)O2)c(C)c1 | 15.0* | -80.9 | -6.3 | -2.8 | -30.7
Nc1nc(/C=C/c2ccc(F)cc2)nc(-c2ccccc2O)n1 | 16.1* | 4.4 | 2.1 | 0.1 | 1.0
COc1cccc(/C=C/C(=O)Nc2ccc3c(c2)OCCO3)c1OC | 19.7* | -0.7 | -8.0 | 13.1 | 2.2
O=C(NC(=S)Nc1ccccc1Br)C1CCCC1 | -1.2 | 6.0 | 7.1 | 9.5 | 4.7
COc1cc(/C=N/NC(=O)c2ccncc2)ccc1OCC(=O)Nc1ccc(C)c(C)c1 | 11.5* | -7.0 | -12.4 | -5.9 | -3.0
COc1ccc(NC(=S)Nc2ccc(OCc3ccccc3)cc2)c(OC)c1 | 10.4* | 6.9 | 2.5 | 7.1 | 0.7

Source: PubChem BioAssay (several laboratories)
